The panel holds about 83,000 compounds, 20% with a hit somewhere; the sample as a whole holds those more often.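 Values shown are percent growth following 48 h exposure of cells in 96-well plates to a single concentration of compound; below 10 was considered active.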 Unmarked numbers belong to inactive results. Calls of active or inactive are those of the source.

From PubChem BioAssay (NCI) come the findings set out here.

Holding throughout (experiment): NCI-60 one-dose screen, 48 h (100 = growth as untreated, 0 = no growth, -100 = all killed)
Holding throughout (conditions): 10 µM unless noted

Experiment [1] relates to NCI-H23 lung.
Experiment [2] relates to NCI-H226 lung.
For experiment [3], the system named is NCI-H322M lung.
In experiment [4] the test system is HOP-62 NSCLC.
Experiment [5] relates to NCI-H460 lung.
The subject of experiment [6] is HOP-92 NSCLC.
The subject of experiment [7] is NCI-H522 lung.
Experiment [8] relates to A549/ATCC NSCLC.
Experiment [9] has as its system 786-0 renal.
Experiment [10] has as its system COLO 205 colon.

With `Cc1cc2nc3c4ccccc4n(CCCN(C)C)c3nc2cc1C`, the growth in experiment [1] is -53.4% (active); in [2], 4.65% (active); in experiment [3], -22.6% (active); in [4] it was -0.831% (active); in experiment [5], -25.7% (active); in experiment [6] it was -18.2% (active). Moreover, the growth is -58.7% (active) in experiment [7], 6.71% (active) in [8], 3.7% (active) in experiment [9] and -86.3% (active) in experiment [10].
As to `NS(=O)(=O)c1ccc(-n2cc(-c3cccc(NC(=O)c4cc(C(F)(F)F)cc(C(F)(F)F)c4)c3)nn2)cc1`, the growth was 41.1% in [1]; 27.5% in experiment [2]; 65.8% in experiment [3]; 15% in experiment [4]; 71.4% in experiment [5]; -16.9% (active) in experiment [6]. The growth in [7] is 75.4%; in [8], 56.7%; in experiment [9], 44.2%; in experiment [10] it was 91.7%.
Consider `O=C1NC(=O)c2c1c1c3cc(Br)ccc3[nH]c1c1oc3ccc(F)cc3c21`, for which the growth was -23.6% (active) in experiment [1]; -0.591% (active) in experiment [2]; -11.8% (active) in experiment [3]; -42% (active) in experiment [4]; -82.6% (active) in experiment [5]; -53.2% (active) in experiment [6]. Besides, the growth is -61.6% (active) in experiment [7], 53.5% in experiment [8], -40.8% (active) in experiment [9] and 30.1% in experiment [10].
For the compound `N#Cc1c(-c2cccc(Cl)c2Cl)cc(-c2c[nH]c3ccccc23)[nH]c1=O`, the growth in experiment [1] is 70.2%; in experiment [2] it was 8.48% (active); in experiment [3] it was 76.5%; in experiment [4], 80.1%; in [5], 85.6%; in experiment [6], -0.53% (active). Moreover, the growth in experiment [7] was 70.2%; in experiment [8], 67.2%; in [9], 16.9%; in experiment [10] it was 105%.
For `COc1ccc2c(c1)C(=N/N=C(\C)c1ccc(OC)c(S(N)(=O)=O)c1)C(=O)N2`, the growth in [1] was 94.1%; in experiment [2], 89.3%; in [3], 94%; in [4], 89.1%; in experiment [5] it was 101%; in experiment [6] it was 79%. The growth in [7] was 84%; in experiment [8] it was 94%; in experiment [9], 97.9%; in experiment [10], 98.7%.
With `CC(=O)Nc1cccc(Nc2nc(N[C@H]3CCCc4ccccc43)c3ccccc3n2)c1`, the growth in experiment [1] is 104%; in experiment [2] it was 111%; in experiment [3] it was 103%; in [4] it was 102%; in [5], 104%; in [6], 110%. In addition, the growth in experiment [7] was 97.5%; in [8], 104%; in experiment [9], 106%; in experiment [10] it was 109%.
In the case of `CC(=O)Oc1ccccc1C(=O)[Se]CC(=O)Nc1cccc(C(F)(F)F)c1`, the growth in experiment [1] is -50.9% (active); in experiment [2] it was -39.2% (active); in experiment [3], -16.5% (active); in [4] it was -61.1% (active); in experiment [5], 0.365% (active); in experiment [6], -60.3% (active). For the same compound, the growth in [7] is -30.4% (active); in experiment [8], -61.3% (active); in experiment [9], -14.7% (active); in [10], 19.7%.
Turning to `Cc1c(C(=O)NNC(=O)Nc2ccc(Cl)cc2)nnn1-c1ccc(Br)cc1`, the growth in experiment [1] is 102%; in [2], 103%; in experiment [3], 90.3%; in [4], 97.1%; in experiment [5] it was 107%; in [6], 92.8%. For the same compound, the growth in experiment [7] was 96.4%; in experiment [8] it was 96.9%; in experiment [9], 96.7%; in experiment [10], 107%.
For the compound `COc1ccc(-c2nnc3ccc(N/N=C/c4ccc(O)cc4)nn23)cc1`, the growth in experiment [1] was 32.5%; in experiment [2], 77.5%; in experiment [3], 61.9%; in experiment [4], 88.4%; in experiment [5] it was 44.3%; in experiment [6], 31.3%. For the same compound, the growth in experiment [7] is 46.7%; in experiment [8], 58.5%; in [9] it was 22.9%; in experiment [10], 56.5%.
`CC(C)c1ccc2c(N)c(C(=O)Nc3ccc(C(F)(F)F)cn3)sc2n1`: the growth in experiment [1] was 43.5%; in [2], 22.9%; in experiment [3], 86.3%; in experiment [4], 57.7%; in experiment [5], 61.6%; in [6], 65.1%. Moreover, the growth in experiment [7] is 63.2%; in experiment [8], 66.9%; in [9] it was 64.3%; in [10] it was 93.1%.
As to `CC1=C(C(=O)c2ccccc2)C(c2cccc(Cl)c2Cl)n2c(nc3ccccc32)N1` (stereo not given), the growth in experiment [1] was 63%; in [2] it was 7.18% (active); in experiment [3] it was 72%; in [4], 14.9%; in experiment [5], 60.9%; in [6], 18%. The growth was 49.9% in [7], 53.4% in [8], 37.9% in experiment [9] and 82.3% in experiment [10].
Regarding `COc1ccc(C(=O)/C=C/c2ccc(Oc3nc(Nc4ccc(F)cc4)nc(N(C)C)n3)c(OC)c2)cc1`, the growth is 42% in experiment [1]; 69.7% in experiment [2]; 80.4% in experiment [3]; 100% in [4]; 26.2% in [5]; 57.4% in experiment [6]. Further, the growth in experiment [7] was 49.7%; in experiment [8], 64.7%; in [9] it was 57.3%; in [10] it was 93.1%.
For the compound `c1ccc(-c2csc(Nc3cccc(Nc4nc(-c5ccccc5)cs4)c3)n2)cc1`, the growth in experiment [1] was 36.8%; in experiment [2], 66.2%; in [3] it was 58.1%; in experiment [4] it was 73%; in experiment [5], 26.9%; in experiment [6] it was 43.7%. In addition, the growth is 11.4% in experiment [7], 44.2% in experiment [8], 50.4% in [9] and 83.5% in [10].
